Experimental findings from PubChem BioAssay AID588742 (Southern Research Specialized Biocontainment Screening …, 2011) are described below.

About 410 (23%) of roughly 1,800 compounds were called active. A selection follows. Entries with a potency or affinity are not part of this list. A number with no mark means an inactive call. How the calls were made is not given here.

The nature of this assay: Vero cell cytotoxicity, cytotoxicity control for flavivirus capping enzyme inhibitors (AID 588742). The settings on record: Vero cells viability, cytotoxicity counter-screen; series mostly up to 40 µM; viability: at the top concentration. Background: The purpose of a counterscreen is to sort out artefacts and off-target activity.
Consider `CCc1ccc(N(C(=O)c2csnn2)C(C(=O)NC(C)(C)CC)c2cccnc2)cc1` (stereo not drawn), for which the “viability” value is 90.1%.

`O=C1OC(c2ccccc2)/C(=C(/O)c2ccc(Cl)cc2)C1=O` (stereo not drawn): the “viability” value is 96%.

For the compound `CC(C)c1noc2ncc(C(=O)c3cc(Cl)cc(Cl)c3O)cc12`, the “viability” value was 94.7% [at 20 µM].

Regarding `CCCCn1c(=O)nc2n(-c3ccccc3)c3ccccc3cc-2c1=O`, the “viability” value is 96.6%.

Turning to `O=C1c2ccccc2C(=O)c2c(/C=C/N3CCCCC3)ccnc21`, the “viability” value was 87.5%.

For `O=S(=O)(Nc1c(O)ccc2ccccc12)c1ccccc1`, the “viability” value is 91.4%.

On to `O=c1ccc2c(-c3ccccc3S(=O)(=O)O)c3ccc(O)c(O)c3oc-2c1O`, for which the “viability” value is 83.3%.

In the case of `Cc1ccc(S(=O)(=O)NN2C(=O)/C(=C/c3ccc(C(=O)O)cc3)SC2=S)cc1`, the “viability” value was 96.6%.

As to `N#CC1=C(N)N(c2ccccc2)C2=C(C(=O)CCC2)C1c1ccsc1` (stereo not drawn), the “viability” value was 99.9%.

`C=CCn1c(SCC(=O)c2ccccc2)nnc1-c1ccc2c(c1)OCO2`: the “viability” value is 97.8%.

As for `N#C/C(=C\c1cccs1)C(=O)c1ccccc1`, the “viability” value was 102%.

For the compound `CC(=O)OCC1=C(C(=O)O)N2C(=O)C(NC(=O)CCn3nc(C(F)(F)F)c(Br)c3C3CC3)C2SC1` (stereo not drawn), the “viability” value was 105%.

`COc1ccc(N2CCN(C(=O)CCC(=O)N3Cc4ccccc4Oc4ncccc43)CC2)cc1`: the “viability” value is 95%.

Regarding `CN1C(C(=O)NCc2cccs2)=CC(c2ccc(F)cc2)=NS1(=O)=O`, the “viability” value is 103%.

As to `O=C(O)C(c1ccccc1)N1C(=O)/C(=C/c2cccs2)SC1=S` (stereo not drawn), the “viability” value is 104%.

`Nc1ccc(S(=O)(=O)Nc2nccs2)cc1N=Nc1ccccc1[N+](=O)[O-]`: the “viability” value is 88.8%.

As to `CCOC(=O)c1cc(-c2ccco2)nc2c1c(C)nn2CCC#N`, the “viability” value is 88.5%.

Turning to `COc1cc(C(C2C(=O)CC(C)(C)CC2=O)C2C(=O)CC(C)(C)CC2=O)ccc1O`, the “viability” value was 102%.

As for `COc1cccc(/C=C2\SC(=S)N(NS(=O)(=O)c3ccccc3)C2=O)c1OC`, the “viability” value is 81.7%.

On to `CN(C)c1ccc(C=Nc2ccc(N(C)C)cc2)cc1`, for which the “viability” value is 101%.

In the case of `O=C1NC(=S)N/C1=C/C=C/c1ccccc1`, the “viability” value was 93.6%.

In the case of `CCCC(C(=O)O)N1C(=O)/C(=C2\C(=O)N(C)c3ccccc32)SC1=S` (stereo not drawn), the “viability” value is 97.8%.

For the compound `CCN1/C(=C2\C(=O)N(C)C(=S)N2C)C=Cc2cc(OC)ccc21`, the “viability” value is 91.1%.

For `O=C(O)CN1C(=O)/C(=C\c2cccc(OCc3ccc(Cl)cc3Cl)c2)SC1=S`, the “viability” value is 87%.

Regarding `O=C(CNC(=O)N1CC(=O)Nc2ccccc21)Nc1cccc(F)c1`, the “viability” value was 98.9%.

Regarding `O=C(O)c1[nH]c2ccccc2c1C(c1ccccc1)c1c(C(=O)O)[nH]c2ccccc12`, the “viability” value is 99.6%.

`Cc1ccc(S(=O)(=O)/N=C2\C=C(NS(=O)(=O)c3ccc(C)cc3)C(=O)c3ccccc32)cc1`: the “viability” value is 101% [at 20 µM].

For `O=C(O)c1ccc(Nc2nc3ccccc3nc2NS(=O)(=O)c2ccc(F)cc2)cc1`, the “viability” value is 86.9%.

In the case of `O=C(O)c1ccc(NS(=O)(=O)c2ccc3c(c2)C(=O)c2cc(S(=O)(=O)Nc4ccc(C(=O)O)cc4)ccc2-3)cc1`, the “viability” value was 105%.

For the compound `O=C(O)c1ccc(NC2=C/C(=N/S(=O)(=O)c3cccs3)c3ccccc3C2=O)cc1`, the “viability” value was 82.7%.

With `Cc1ccc(/C=C2\S/C(=N/S(=O)(=O)c3cccs3)NC2=O)cc1`, the “viability” value is 93.7%.

On to `CC(C)(C)c1ccc(S(=O)(=O)/N=C2\C=C(NS(=O)(=O)c3ccccc3)C(=O)c3ccccc32)cc1`, for which the “viability” value is 102% [at 20 µM].

In the case of `Cc1ccc(N2C(N)=C(C#N)C(c3cccnc3)C3=C2CCCC3=O)cc1` (stereo not drawn), the “viability” value was 84.3%.

In the case of `C=CCOc1cccc(C2C(C(=O)c3cc4ccccc4o3)=C(O)C(=O)N2c2cc(C)on2)c1` (stereo not drawn), the “viability” value was 85%.

Take `CCOc1ccc(NS(=O)(=O)c2ccc(Cl)c(N=Nc3c(O)[nH]c(=S)[nH]c3=O)c2)cc1Br`: the “viability” value is 94.2%.

For `C/C(=N\Nc1cccc(C(=O)O)c1)c1ccc2c(c1)Nc1ccccc1S2`, the “viability” value is 91.2%.

Take `CC(N=Cc1cccc(O)c1O)c1ccccc1` (stereo not drawn): the “viability” value is 92%.

As to `CSc1ccc(C(c2c(C(=O)O)[nH]c3ccccc23)c2c(C(=O)O)[nH]c3ccccc23)cc1`, the “viability” value was 103%.

Take `CN(C(=S)Nc1ccc(SC(F)F)cc1)c1ccc(O)cc1`: the “viability” value was 90.9%.

Consider `CC(C)c1nc(SCC(=O)N2CCCC2)c2ccccc2n1`, for which the “viability” value is 99.6%.

Turning to `CC(=O)OCC1=C(C(=O)O)N2C(=O)C(NC(=O)c3ccc(COc4c(C)cccc4Cl)o3)C2SC1` (stereo not drawn), the “viability” value is 108%.

For `Cc1ccc([C@@H]2CC=C(C(=O)O)[C@H](c3ccc(Br)cc3)N2S(=O)(=O)c2ccc(C)cc2)cc1`, the “viability” value was 100%.

For `CC1=C/C(=C(/c2cc(C)c(O)c(Br)c2)c2ccccc2S(=O)(=O)O)C=C(Br)C1=O`, the “viability” value was 89.2%.

Consider `COc1cc(/C=C2\SC(=S)N(C(C(=O)O)c3ccccc3)C2=O)cc(OC)c1OC` (stereo not drawn), for which the “viability” value is 89.6%.

Turning to `C[N+](C)(CCOc1ccccc1)Cc1ccccc1` (tested in a mixture with another compound), the “viability” value was 102%.

For the compound `O=C(CSc1nc2scc(-c3ccco3)c2c(=O)n1-c1ccccc1)NCC1CCCO1` (stereo not drawn), the “viability” value is 91%.

With `CC(C)(C)C1CCc2c(sc(NC(=O)C3CC=CCC3C(=O)O)c2C#N)C1` (stereo not drawn), the “viability” value was 87.3%.

As to `O=C(NC(NC(=S)Nc1ccccc1C(=O)O)C(Cl)(Cl)Cl)c1ccccc1` (stereo not drawn), the “viability” value is 102%.

The term viability denotes a read-out of living cells in per cent, often relative to untreated cells.
